Laboratory results taken from PubChem BioAssay (NCATS).
Records with an inconclusive call do not appear. Activity calls are given as the source filed them. The call rests on the fitted dose curve; in most records, active means well fitted cell-killing curve with a large enough effect; inconclusive means small, poorly fitted or top-dose-only effect, or effect the other way; inactive means flat fitted curve, though single readings scatter.

Assay: S16 Schwann cell viability assay (CellTiter-Glo assay) (AID 624031); further: nearly all actives have a fitted effect of over 70% in size;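 on activity change, negative = cytotoxicity: cellular ATP luminescence as a viability measure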
Settings: S16 rat Schwann cells viability, 24 h; series mostly up to 57.5 µM; activity change, negative = cytotoxicity: at the top concentration
Source text: Charcot-Marie-Tooth-Association [CMTA]
National Center for Advancing Translational Sciences [NCATS]
Charcot-Marie-Tooth (CMT) disease was first characterized by Jean-Martin Charcot and Pierre Marie in France and, independently, by Howard Henry Tooth in England in 1886. CMT is one of the most common inherited neurological diseases, affecting approximately 1 in 2,500 Americans. […] The most prevalent type of CMT is known as CMT1A and caused by a duplication of the PMP22 gene which leads to over-expression of this protein. PMP22 is a glycosylated intrinsic membrane protein accounting for 2-5% of the myelin protein content, and its over-expression results in demyelination and subsequently axonal loss.
A pair of cellular transcription-based assays was developed in the S16 rat Schwann cell lines (Hai, M., et al., 2002) stably transfected with orthogonal reporters - firefly luciferase (Fluc) and beta-lactamase (beta-Lac) - whose expression is driven by an intronic regulatory element of the PMP22 gene (Jones, E.A., et al., 2011) to recapitulate endogenous expression of PMP22. A comprehensive library of approved drugs, the NCGC Pharmaceutical Collection (Huang, R., et al., 2011), was screened in the cross-validating platform of the orthogonal reporter assays to identify drug modulators inhibitory towards PMP22 expression.
A set of counter-screens was devised to address non-specific activity of the library. An ATP-dependent CellTiter-Glo assay (developed by Promega Corp) was utilized to control cell viability. In addition, biochemical Fluc enzyme assay was performed to assess direct inhibition of the Fluc enzymatic activity.
Hai, M., Muja, N., DeVries, G.H., Quarles, R.H. and Patel, P.I. Comparative analysis of Schwann cell lines as model systems for myelin gene transcription studies. J Neurosci Res, 2002. 69(4): pp 497-508
Huang, R., Southall, N., Wang, Y., Yasgar A., Shinn P., Jadhav, A. , Nguyen, D.-T. and Austin, C.P., The NCGC pharmaceutical collection: a comprehensive resource of clinically approved drugs enabling repurposing and chemical genomics. Sci Transl Med, 2011. 3(80): p. 80ps16.
Native S16 cells were seeded in white solid-bottom 1536 well plates at between 500-750 cells/6uL in DMEM medium containing 10% FBS, w/o phenol red. After overnight incubation at 37 degree Celsius/5% C02, 23 nL of compounds or DMSO were delivered to each well using a pin tool, followed by 24h-incubation at 37 degree Celsius/5% C02. Then one volume of CellTiter-Glo assay reagent (Promega) was added to each well for cell viability measured by a ViewLux plate reader (PerkinElmer). The % activity was determined by normalizing to the average readings from wells containing no cells relative to DMSO-treated cells (0% Activity). The concentration-effect curves were then classified based on curve quality (r2), response magnitude and degree of measured activity.
Potency means the concentration at half of the fitted maximal effect.

Structure (SMILES)	activity change, negative = cytotoxicity	Potency
OCCOCCN1CCN(C2=Nc3ccccc3Sc3ccccc32)CC1	-21.2% (inactive)	
OC[C@H]1O[C@@H]2O[C@H]3[C@H](O)[C@@H](O)[C@@H](O[C@H]4[C@H](O)[C@@H](O)[C@@H](O[C@H]5[C@H](O)[C@@H](O)[C@@H](O[C@H]6[C@H](O)[C@@H](O)[C@@H](O[C@H]7[C@H](O)[C@@H](O)[C@@H](O[C@H]8[C@H](O)[C@@H](O)[C@@H](O[C@H]1[C@H](O)[C@H]2O)O[C@@H]8CO)O[C@@H]7CO)O[C@@H]6CO)O[C@@H]5CO)O[C@@H]4CO)O[C@@H]3CO	-3.92% (inactive)	
Cc1cc2c(OCC(CNC(C)(C)C)OC(=O)c3ccccc3)cccc2[nH]1 (stereo not given)	-11.8% (inactive)	
CN1CCN(c2cc3c(cc2F)c(=O)c(C(=O)O)cn3-c2ccc(F)cc2)CC1	1.27% (inactive)	
CC(=O)O[C@H]1C[C@@H]2CC[C@@H]3[C@H](CC[C@@]4(C)[C@H]3C[C@H]([N+]3(C)CCCCC3)[C@@H]4OC(C)=O)[C@@]2(C)C[C@@H]1N1CCCCC1	-0.657% (inactive)	
CC(C)Cc1ccc(CC(=O)O)cc1	2.47% (inactive)	
O=C(c1ccc(F)cc1)C1CCN(CCn2c(=S)[nH]c3ccccc3c2=O)CC1	-5.04% (inactive)	
NC(N)=NCc1cccc(I)c1	-5.83% (inactive)	
CC1CCc2c(N3CCC(O)CC3)c(F)cc3c(=O)c(C(=O)O)cn1c23 (stereo not given)	1.98% (inactive)	
CC(=O)Nc1ccc(CC(=O)O)cc1	1.53% (inactive)	
Oc1ccccc1C=NCc1ccccc1	10.6% (inactive)	
CCOc1ccccc1C(N)=O	4.49% (inactive)	
Nc1ccc(C(=O)NCC(=O)O)cc1	7.5% [at 25.7 µM] (inactive)	
Cc1ccc(-c2ncc(Cl)cc2-c2ccc(S(C)(=O)=O)cc2)cn1	-3.49% (inactive)	
CCOC(=O)c1ccc(N)cc1	2.46% [at 25.7 µM] (inactive)	
Cc1ncc(CO)c(C=O)c1O	8.21% (inactive)	
COc1ccc2c(c1)c1c3n2CCN(C)C3=NCC1	-19% (inactive)	
CN(C)CCC[C@@]1(c2ccc(F)cc2)OCc2cc(C#N)ccc21	0.461% (inactive)	
CC(=O)Nc1ncc([N+](=O)[O-])s1	0% (inactive)	
CCCCNC(=O)NS(=O)(=O)c1ccc(N)cc1	6.06% (inactive)	

Structure (SMILES)	activity change, negative = cytotoxicity	Potency
CC(=O)NCCCCCC(=O)O	2.66% (inactive)	
FC(F)(F)C(F)(F)C(F)(F)C(F)(F)C(F)(F)C(F)(F)C(F)(F)C(F)(F)Br	5.51% (inactive)	
CC(=O)NO	20.3% (inactive)	
O=C1C(=O)c2ccccc2C(O)=C1C1CCC(c2ccc(Cl)cc2)CC1 (stereo not given)	3.05% [at 25.7 µM] (inactive)	
CCOCCn1c(N2CCCN(C)CC2)nc2ccccc21	7.11% (inactive)	
CCc1oc2ccccc2c1C(=O)c1cc(I)c(O)c(I)c1	0.372% (inactive)	
O=C(O)C(Cc1cc(I)c(O)c(I)c1)c1ccccc1 (stereo not given)	-22.1% (inactive)	
COC(=O)C(c1ccccc1Cl)N1CCc2sccc2C1 (stereo not given)	1.97% (inactive)	
C#C[C@]1(O)CC[C@H]2[C@@H]3CCC4=CC(=O)CC[C@@H]4[C@H]3CC[C@@]21CC	-1.55% (inactive)	
CCN(CC)CCNC(=O)c1cc(Br)c(N)cc1OC	1.29% (inactive)	
CCC(CC)(CC(=O)Nc1cccc(/C=C/c2nc(C3CCC3)cs2)c1)C(=O)O	0% (inactive)	
O=C1C(CCS(=O)c2ccccc2)C(=O)N(c2ccccc2)N1c1ccccc1 (stereo not given)	1.14% [at 25.7 µM] (inactive)	
CCN(CC)CCOC(=O)C1(c2ccccc2)CCCC1	1.27% (inactive)	
CC(=O)O[C@]1(C(C)=O)CC[C@H]2[C@@H]3C=C(Cl)C4=CC(=O)CC[C@]4(C)[C@H]3CC[C@@]21C	-16.4% (inactive)	
COc1ccc(C(Cl)=C(c2ccc(OC)cc2)c2ccc(OC)cc2)cc1	5.81% (inactive)	
O[C@@H](c1cc(C(F)(F)F)nc2c(C(F)(F)F)cccc12)[C@H]1CCCCN1		28.7 µM (active)
NC(=O)C1(N2CCCCC2)CCN(CCCC(=O)c2ccc(F)cc2)CC1	-2.45% (inactive)	
C#C[C@]1(O)CC[C@H]2[C@@H]3CCc4cc(OC)ccc4[C@H]3CC[C@@]21C	-12.7% (inactive)	
CN(C)CCOC(c1ccc(Cl)cc1)c1ccccn1 (stereo not given)	-0.798% (inactive)	
CCCCCCCC/C=C\CCCCCCCCN	0% (inactive)	
